# In the library only some 5.4% were active in any assay of this set; here they are far more common.
# CSC inhib – cancer stem cell inhibition | cancer stem cell-like cells viability, luminescence | 300,000 tested, 1.1% active | AID 2717 | inhibition, % at 7.5 µM; in the data active = inhibition above about 75%; tested in HMLE shEcad cells
# PP1 inh – blocks human PP1-alpha phosphatase, a PP5 counter-screen; purified PP1alpha, OMFP fluorescence; AID 2235; inhibition, % at 6.7 µM; 320,000 tested, 0.9% active; P62136;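 active = inhibition above the mean inhibition of all tested compounds plus 3 SD, computed separately for each screening campaign, cut at about 15% in these data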
# Calb FLC – C. albicans growth modulation with fluconazole; C. albicans CaCi-2 (fluconazole-resistant clinical isolate) + fluconazole, Alamar Blue growth, 48 h; growth inhibition, % (concentration not given with the values); 300,000 tested, 0.57% active;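 active = growth inhibition above about 58% in most replicates, limit read from the data, passing the limit was not always enough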;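 note: all wells also contain fluconazole at 8 µg/ml as a sub-toxic cotreatment; 0% = median of DMSO wells and 100% = median of geldanamycin control wells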
# ALR inh – blocks human ALR sulfhydryl oxidase activity. P55789. purified ALR, DTT oxidation, H2O2 HRP-luminol luminescence. inhibition, % (concentration not given with the values). 290,000 tested, 3.8% active. AID 485317;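 active = mean replicate inhibition above about 79%, with every replicate also reaching it, limit read from the data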
# Target sequence (P55789 whole entry, looked up): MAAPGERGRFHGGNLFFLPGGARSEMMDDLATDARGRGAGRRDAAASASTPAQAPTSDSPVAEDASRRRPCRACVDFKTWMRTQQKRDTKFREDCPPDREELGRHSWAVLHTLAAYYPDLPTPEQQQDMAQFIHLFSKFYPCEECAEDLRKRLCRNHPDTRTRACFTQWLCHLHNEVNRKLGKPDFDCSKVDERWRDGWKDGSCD
# PP5 inh – inhibitors of human protein phosphatase 5 (PP5); 320,000 tested, 0.18% active; P53041; purified PP5c, OMFP substrate fluorescence; inhibition, % at 6.7 µM;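 active = inhibition above the campaign's mean inhibition across all tested compounds plus 3 SD, cut at about 9.5% in these data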;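 note: 0% = DMSO only and 100% = 100 µM cantharidin control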
# * marks the source's active call; other numbers are inactive results; / = no result shown.
SMILES,CSC inhib,PP1 inh,Calb FLC,ALR inh,PP5 inh
O=C(Nc1cc(-c2ccccc2)[nH]n1)c1ccccc1F,23,2,-10,49,-2
Nc1ccc(C23CC4CC(CC(CO)(C4)C2)C3)cc1,-12,2,-38,93*,2
Nc1nc(-c2ccc(C(=O)O)cc2)cs1,-4,-3,-2,-6,1
Cc1nc(Sc2nnnn2C)c2c3c(sc2n1)CCC3,65,-4,/,94*,1
COc1cccc(C2C(C(=O)Nc3ccccc3)=C(C)N=c3s/c(=C/c4ccc(OCC(=O)O)cc4)c(=O)n32)c1 (stereo not given),1,12,18,97*,1
CC(=O)Nc1cccc(-c2csc(Nc3ccc(C)cn3)n2)c1,29,1,91*,99*,-1
CCN(C(=O)COC(=O)c1cccnc1Nc1cccc(C(F)(F)F)c1)C1CCS(=O)(=O)C1 (stereo not given),6,3,-1,-6,7
CC(=O)c1ccc(NC(=O)COC(=O)c2c3c(nc4ccccc24)/C(=C\c2cccs2)CCC3)cc1,117*,-1,-5,12,3
O=[N+]([O-])c1cccc(C2NCC(c3ccccc3Cl)c3c2[nH]c2ccccc32)c1 (stereo not given),131*,10,-5,-5,0
COc1ccc(Nc2nc3ccccc3c(=O)s2)c(OC)c1,-4,-1,-2,0,1
COc1cccc(NC(=O)c2ccccc2F)c1,-3,-2,/,/,-1
Cc1ccccc1C(=O)NNC(=O)c1ccc(F)cc1,1,0,0,-2,-2
CN1C[C@@H]2C(c3ccc(Cl)nc3)C3(c4cccnc4)CC2(C3)[C@H]1c1ccccc1 (stereo not given in full),1,-2,9,32,0
CCc1nnc(NC(=O)CSc2nc(-c3ccccc3)c(-c3ccccc3)o2)s1,48,-2,5,-2,3
Oc1ccc(C[C@@H]2CNC(=S)N2CCCCC2CCCCC2)cc1,115*,2,-16,11,3
COc1ccc(C(=O)CC(=O)C(=O)Nc2ccc(C)c(C)c2)cc1,-11,-2,-12,13,5
CCn1c(C)nc2cc(C(=O)N/N=C(\C)c3ccc(N4CCOCC4)cc3)ccc21,-14,-4,-14,13,0
COC(=O)CCC(=O)OC1(C)C(=O)C=C2C=C(C3CC3)N(C3CCCCC3)C=C2C1=O (stereo not given),-18,5,10,/,8
Cc1ccc(Sc2ncccc2C(=O)NCc2cc([N+](=O)[O-])ccc2O)cc1C,7,/,35,89*,/
CC(NC(=O)c1ccco1)C(c1cccs1)N1CCN(c2ccccc2F)CC1 (stereo not given),-2,-1,-1,5,0
CCC(c1nnc(SCC(=O)Nc2ccc(N3CCOCC3)cc2)n1Cc1ccccc1)N(C)C (stereo not given),0,-10,-3,98*,-1
Oc1ccc(/C=N/n2cnn(Cc3ccccc3Cl)c2=S)c(O)c1,78*,-2,7,10,3
Cc1ccc(NS(=O)(=O)c2ccc(C(=O)OCC(=O)N3CCCCC3)cc2)cc1,/,-3,/,/,1
Cc1cc(SCC(=O)N/N=C/c2ccc(C(=O)O)cc2)nc2ccccc12,-5,5,4,99*,1
COc1ccc(-c2nc3cnccn3c2Nc2ccc3c(c2)OCO3)cc1,-10,-1,9,87*,4
SMILES,CSC inhib,PP1 inh,Calb FLC,ALR inh,PP5 inh
Cc1nc(SC(C(N)=O)c2ccccc2)c(C#N)c(C)c1C (stereo not given),-18,-6,4,-17,1
CCOC(=O)Cc1csc(NC(=O)c2ccc(Br)o2)n1,7,-2,-6,4,-1
CCCCCc1cc(=O)oc2c(C(CCN(CC)CC)c3ccc(OC)cc3)c(OC)cc(OC)c12 (stereo not given),13,7,48,-82,1
COc1ccc2cc1Oc1ccc(cc1)CC1c3c(cc(OC)c4c3Oc3cc5c(cc3O4)CCNC5C2)CCN1C (stereo not given),-3,1,9,13,4
O=C1C=CC(=O)N1c1ccc(OC(F)F)cc1,103*,-1,/,-11,-1
Clc1cccc(CN2CCN(c3nc4nonc4nc3NC3CC3)CC2)c1,-1,-2,9,-2,4
COc1ccc(CNC(=O)c2ccc3c(c2)N(C)CCS3)cc1,4,1,-8,96*,2
O=C(COC(=O)CNC(=O)C1CCCCC1)Nc1ccccc1OC(F)F,2,/,/,-1,/
O=C(O)CN1C(=O)/C(=C\c2cc(Br)ccc2OCc2ccccc2Cl)SC1=S,97*,15,-10,8,1
